Screens from PubChem.
This is a sample that favours compounds with a hit; in the whole collection about 21% have one here.
NS1 inh = qHTS Assay for Inhibitors of Influenza NS1 Protein Function; Potency, µM (doses to about 46.1 µM); actives 0.4% (n = 270,000); calls by dose curve; also: actives are rising curves; nearly all actives have a fitted effect of over 50% in size
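OD600 was taken as the measure of yeast growth restored by compound in an NS1-expressing S. cerevisiae strain. Cells had been washed out of glucose medium and diluted 1:100 into galactose -URA medium, pH 6.0.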
Shiga inhibitor = A qHTS for Small Molecule Inhibitors of Shiga Toxin | Vero cells, Shiga toxin protein synthesis inhibition reporter | inhibition, % at 38.7 µM | actives 9.2% (n = 290,000); in the data active = inhibition mostly above about 28%, no sharp cut-off; inactive = mostly below about 43%
Pf growth 96h = Primary qHTS for delayed death inhibitors of the malarial parasite plastid, 96 hour incubation. P. falciparum luciferase reporter growth, 96 h. actives 6.9% (n = 320,000). Potency, µM (highest dose often 28.7 µM), actives largely listed as inhibitors. AID 504834, 2011
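Infected RBCs, 2% Hct / 0.05% parasitemia final; luciferase-reporter P. falciparum; cpd 96 h, 37 C, 5% CO2; luciferase detection reagent; luminescence.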
Pf growth 48h = Primary qHTS for delayed death inhibitors of the malarial parasite plastid, 48 hour incubation | P. falciparum luciferase growth in erythrocytes, 48 h | Potency, µM (top dose mostly 28.7 µM), actives largely listed as inhibitors | actives 5.9% (n = 310,000)
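First compound was added to culture medium, then infected red cells at 0.1% parasitemia and 2% hematocrit (final). After incubation at 37 C under 5% CO2, luciferase detection reagent was dispensed and light output recorded.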
Sm TGR block = qHTS Assay for the Inhibitors of Schistosoma Mansoni Peroxiredoxins; actives 3% (n = 360,000); Schistosoma mansoni thioredoxin glutathione reductase (TGR), Q962Y6; Potency, µM (highest dose often 114 µM), hits mostly inhibitors; purified TGR, DTNB reduction, TNB absorbance 405 nm; also: nearly all actives have a fitted effect of over 60% in size
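First, TGR (20 nM dispensed) and NADPH were mixed with compound. Second, a 15 min room-temperature incubation followed. Third, further NADPH and then DTNB were added to start the reaction. Finally, TNB absorbance was monitored kinetically.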
Cycloheximide cs = Cycloheximide Counterscreen for Small Molecule Inhibitors of Shiga Toxin. actives 12% (n = 300,000). AID 2314, 2010. max response, %. cell reporter, cycloheximide protein synthesis inhibition counterscreen; in the data active = max response mostly above about 13%, no sharp cut-off; inactive = mostly below about 14%; also: read at 38.3 µM for the half of the compounds with a filed dose
A number is an active result; - = inactive; ? = inconclusive; . = no result given; [ ] = dose if it differs, or a comment. Unless noted, calls follow the shape of the dose curve; as a rule, active = well fitted curve in the direction sought with a large enough effect; inconclusive = small, poorly fitted or top-dose-only effect, or another doubt; inactive = no such curve, though single readings can be large; an effect the other way counts as inactive or inconclusive.

SMILES	NS1 inh	Shiga inhibitor	Pf growth 96h	Pf growth 48h	Sm TGR block	Cycloheximide cs
CC1=C([N+](=O)[O-])C(c2ccc(Cl)cc2)NC(=O)N1C (stereo unspecified)	-	-	?	-	-	-
O=S(=O)(NCC(c1ccco1)N1CCN(c2ccccc2)CC1)c1cc(F)ccc1F (stereo unspecified)	.	.	.	.	-	.
Cc1nnc(NC(=O)c2ccc3ccccc3n2)s1	.	110	-	-	-	38
O=C(/C=C1\C(=O)Nc2ccccc21)/C=C1\C(=O)Nc2ccccc21	-	-	?	-	13µM	15
CC1(C)CC(=O)C=C(NC2CCCCCC2)C1	-	-	12µM	?	-	-
CC1(C)Cc2ccccc2/C(=C/C(=O)N2CCCCCC2)N1	-	-	.	?	-	-
O=C1c2ccccc2CN1c1ccccc1	-	54.0	4.15µM	-	-	37.9
Cc1cc2n(n1)CCC(=O)N2Cc1ccc(C(=O)Nc2ccc(Br)c(C)c2)cc1	.	.	.	.	-	.
O=C(c1ccco1)N1CCN(C(c2ccccc2)c2nnnn2Cc2cccs2)CC1 (stereo unspecified)	-	-	-[5.75 µM]	-	?	-
CCOC(=O)c1ccc(NC(=S)N2CCC(O)CC2)cc1	-	-	-	-	-	39.2
CC(=O)c1c(C)n(CC(=O)NCc2ccco2)c2ccccc12	-	-	-	?	-	-
CCCn1c(N)c(C(=O)CN(C)CC(=O)Nc2ccc(F)cc2)c(=O)[nH]c1=O	.	.	-	-	-	.
CC1CC(C)CN(CCCNC(=O)CCC(=O)N2CC(C)Oc3ccccc32)C1 (stereo unspecified)	-	-	?	-	-	-
COc1ccc(C(C(=O)Nc2ccc(F)cc2)N(C(=O)Cn2nnc3ccccc32)C2CC2)cc1 (stereo unspecified)	-	-	?	5.86µM	-	-
CCn1cc(/C=C/C(=O)Nc2ccn(Cc3c(F)c(F)cc(F)c3F)n2)cn1	-	-	13µM	?	-	-
N[C@H](CO)C(=O)NCC(=O)O	-	.	.	.	.	.
Nc1ccccc1C(=O)/C=C/c1ccc2c(c1)OCO2	-	116	-	-	-	69
COc1ccccc1/C=C/C(=O)OCCCN(C)C	-	-	-	-	-	-
O=C(Nc1ccn(Cc2ccc(Cl)cc2)n1)c1ccc2c(c1)OCO2	-	50	.	-	-	-
O=C(Cc1ccccc1)Nc1ccc(SC(F)F)cc1	-	-	-	-	-	41
Cc1cccc(NC(=O)C2CCN(S(=O)(=O)c3cccc4nsnc34)CC2)n1	-	-	-	-	-	-
O=C(c1cccs1)N1CCN(S(=O)(=O)c2ccc(F)cc2)CC1	-	-	0.465µM	-	.	-
S=c1[nH]ncn1/N=C/c1ccc(Br)cc1	-	-	-	-	-	-
CN1CCN(S(=O)(=O)c2cccc(C(=O)Nc3ccccc3N3CCOCC3)c2)CC1	-	-	-	-	-	-
Cc1cccc2c(=O)c(-c3ccc(Cl)cc3)c(NC(=O)c3ccco3)oc12	-	24	-	-	-	16
SMILES	NS1 inh	Shiga inhibitor	Pf growth 96h	Pf growth 48h	Sm TGR block	Cycloheximide cs
Cc1cc(CNC(=O)c2ccc(C)c([N+](=O)[O-])c2)c2ccccc2n1	-	-	?	-	-	-
CCc1n[nH]c(=S)n1/N=C/c1ccc(N(C)c2ccccc2)cc1	.	-	?	10.4µM	-	-
CCOc1cccc(C(=O)N(Cc2ccc(N(C)C)cc2)CC2CCCO2)c1 (stereo unspecified)	.	.	.	.	-	.
CCS(=O)(=O)N1CCC(C(=O)NCCCN2CCC(Cc3ccccc3)CC2)CC1	-	-	9.3µM	-	-	-
Cc1ccc(-c2nc(SCC(=O)N(C)C3CCS(=O)(=O)C3)[nH]c2-c2ccc(C)cc2)cc1 (stereo unspecified)	-	-	.	?	-	-
O=C(O)/C=C/C(=O)N(Cc1ccccc1)Cc1ccco1	-	-	-	-	-	-
O=S(=O)(Nc1ccccn1)c1cccs1	-	-	-	-	-	-
COc1ccc(NC(=O)CSc2nc(-c3ccccc3)[nH]c2-c2ccccc2)cc1OC	.	.	.	.	-	.
Cc1ccc2oc(C(=O)N(Cc3ccc(N(C)C)cc3)C3CCS(=O)(=O)C3)c(C)c2c1 (stereo unspecified)	-	-	4.65µM	?	-	15.8
Cc1nc(NC(=O)c2ccccc2)sc1C1(C)CC(c2ccccc2F)=NO1 (stereo unspecified)	?	59.7	?	?	?	42.5
CCOc1ccc(C2c3c(oc4ccccc4c3=O)C(=O)N2Cc2ccc3c(c2)OCO3)cc1 (stereo unspecified)	.	.	.	.	-	.
Cc1ccc(OCCCC(=O)Nc2nccs2)cc1	-	42	?	-	-	23
COc1ccc(CN2CCNC(=O)C2CC(=O)NCC2CCOCC2)cc1C (stereo unspecified)	-	-	-	-	?	-
COc1ccc(C(=O)C[n+]2ccccc2/C=N/O)cc1	-	-	?	-	-	19
C/C(N)=C(/C#N)C(=O)COC(=O)CC1CCCC1	-	-	-	-	-	-
Cc1ccc(C(=O)OCC(=O)c2c[nH]c3ccccc23)cc1NC(=O)c1ccco1	-	-	?	-	-	19
CCN1CCCC1CNC(=O)CCNC(=O)c1cc(OC)c(OC)c(OC)c1 (stereo unspecified)	-	-	2.6µM	-	-	-
COc1ccc(-n2nnc3c(SCC(=O)Nc4ccc5c(c4)OCCO5)ncnc32)cc1	-	-	.	-	-	-
CC(=O)c1sc(NC(=O)c2cccnc2Cl)nc1C	-	-	-	-	-	-
CCOC(=O)c1ccc(-n2c(CN(CC)CC)nc3ccc([N+](=O)[O-])cc3c2=O)cc1	.	-	?	?	11.2µM	-
CCN(CC)CCNC(=O)c1cc(-c2ccc(Br)s2)nc2ccccc12	-	-	-	.	-	-
Cc1cc(C(=O)N/N=C/c2ccccc2)c(C)o1	-	68.1	-	-	-	58.3
Cc1c2c(n3c(nc4ccccc43)c1C#N)N(Cc1ccccn1)CC2	-	.	.	.	.	.
Cc1noc(C)c1COC(=O)CCCc1nc2ccccc2s1	-	-	5.2µM	-	-	-
COc1cc(-c2noc(C)c2C#CC2(N)CCCCC2)cc(OC)c1OC	-	-	1.85µM	?	-	-
SMILES	NS1 inh	Shiga inhibitor	Pf growth 96h	Pf growth 48h	Sm TGR block	Cycloheximide cs
CCCC(=O)Nc1ccc(NC(=O)c2cc3ccccc3o2)c(OC)c1	-	.	-	-	-	38
CSc1nc2ncc(-c3ccsc3)c(N)n2n1	.	62	-	-	-	49
N#Cc1ccc(COn2nnc3ccccc32)cc1	-	-	-	-	-	31
CC(=O)c1cccc(NC(=S)NC(=O)c2ccccc2Cl)c1	-	83	-	-	-	21
Cc1cccc(CN2CCC(C(N)=O)CC2)c1	-	-	?	.	-	-
COc1ccc(OCC(=O)Nc2cccc(-c3nc4ccccc4[nH]3)c2)cc1	-	-	12µM	?	-	14
COc1ccc(OCc2cc(C(=O)NCC(C)(C)N3CCOCC3)no2)c(Cl)c1	-	36	-	?	-	-
O=C1NN(c2ccccc2)C(=O)/C1=C\c1coc2ccc(O)cc2c1=O	-	-	-	-	15.8µM	-
